The nature of test [1]: ATG_TAL_CIS: Attagene CIS-FACTORIAL HepG2 Assay for human TAL Basal Promoter (AID 2282966).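 Note: background control endpoint measuring basal TAL promoter reporter mRNA not a specific factor.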 As to conditions: HepG2 Attagene cis-factorial TAL promoter reporter; actives raise or lower the signal. Put shortly: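 HepG2 cells were transiently transfected with promoter-driven multiplexed reporter units and dosed for 24 h. Reporter mRNA was measured by RT-PCR with capillary electrophoresis fluorescence; bidirectional fits used DMSO as baseline, serving as a background control.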

Test [2] is described as follows: ATG_TGFb_CIS: Attagene CIS-FACTORIAL HepG2 Assay for human Transforming Growth Factor (TGF) (AID 2282967). As to conditions: HepG2 Attagene CIS TGFb reporter, mRNA transcription; actives raise or lower the signal. Put shortly:
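Cells were dosed for 24 hours, after which total RNA was reverse-transcribed and reporter sequences amplified, labeled and sized by capillary electrophoresis. Activity was fitted in both directions against DMSO.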

Test [3] in a line: ATG_VDRE_CIS: Attagene CIS-FACTORIAL HepG2 Assay for human Vitamin D Receptor Element (VDRE) (AID 2282968). Conditions: HepG2 VDRE cis-reporter transcription, actives raise or lower the signal. An outline of the steps:
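Reporter mRNA induction, quantified by capillary electrophoresis of fluorescently labelled RT-PCR products, was read 24 h after dosing HepG2 cells carrying transiently transfected cis-regulated reporter units; gain or loss relative to DMSO.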

Test [4] addresses Nuclear receptor subfamily 1 group I member 3 (Homo sapiens) (UniProt Q14994). In words: ATG_CAR_TRANS: Attagene TRANS-FACTORIAL HepG2 Assay for human Constitutive Androstane Receptor (CAR) (AID 2282969; active = hit-call score of the fitted dose curve at least 0.9, where 1 is the maximum;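 note: activators raise reporter mRNA above DMSO so AC50 marks induction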). Conditions: HepG2 Attagene TRANS-FACTORIAL CAR reporter. Put shortly: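 Readout is reporter mRNA induction, quantified by fluorescent primer extension and capillary electrophoresis after RT-PCR. Cells were HepG2 transiently carrying chimeric NR-Gal4 constructs with GAL4-UAS reporters, treated for 24 h; activity scored upward from DMSO.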

The target of test [5] is Estrogen receptor (Homo sapiens) (UniProt P03372). In words: ATG_ERa_TRANS: Attagene TRANS-FACTORIAL HepG2 Assay for human Estrogen Receptor alpha (ERa) (AID 2282970; active = hit-call score of the fitted dose curve at least 0.9, where 1 is the maximum). Conditions: HepG2 Attagene TRANS ERa GAL4 reporter, mRNA. An outline of the steps:
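HepG2 cells transiently transfected with multiplexed GAL4-UAS reporter units; ERa activity read via exogenous chimeric NR-Gal4 protein. After 24 hour compound exposure, reporter mRNA measured by RT-PCR with 6-FAM labelling and capillary electrophoresis; gain-of-signal fitted relative to DMSO.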

Test [6] deals with X-box-binding protein 1 (Homo sapiens) (UniProt P17861). Put plainly: ATG_Xbp1_CIS: Attagene CIS-FACTORIAL HepG2 Assay for human X-box Binding Protein 1 (XBP1) (AID 2282972). As to conditions: HepG2 XBP1 cis-element reporter, Attagene multiplex; actives raise or lower the signal. Put shortly:
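After a 24-hour chemical exposure of HepG2 cells carrying cis-regulated reporters, reporter mRNA levels are assessed. Quantification uses RT-PCR, 6-FAM labelling and capillary electrophoresis. Gain- or loss-of-signal is fitted against DMSO.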

A short description of test [7]: ATG_M_19_TRANS: Attagene TRANS-FACTORIAL HepG2 Assay for M19 Transcription Factor (Internal Marker) (AID 2282974; active = hit-call score of the fitted dose curve at least 0.9, where 1 is the maximum). Conditions: HepG2 Attagene TRANS-FACTORIAL M19 internal marker reporter. An outline of the steps: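 Background-control readout: after 24 h chemical exposure of transfected HepG2 carrying GAL4-driven reporter units, RNA was reverse-transcribed, amplified, fluorescently labeled and sized by capillary electrophoresis; gain-of-signal fit against DMSO.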

Test [8] is described as follows: ATG_GAL4_TRANS: Attagene TRANS-FACTORIAL HepG2 Assay for GAL4 (Internal Marker) (AID 2282976; active = hit-call score of the fitted dose curve at least 0.9, where 1 is the maximum). Conditions: HepG2 Attagene TRANS GAL4 internal marker reporter. Put shortly: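 HepG2 cells transiently transfected with multiplexed GAL4-UAS reporter constructs were dosed for 24 h. Reporter mRNA was measured by RT-PCR, 6-FAM primer extension, HpaI digestion and capillary electrophoresis, and gain of signal was fitted relative to DMSO.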

For test [9], the target named is Oxysterols receptor LXR-alpha (Homo sapiens) (UniProt Q13133). Put plainly: ATG_LXRa_TRANS: Attagene TRANS-FACTORIAL HepG2 Assay for human Liver X Receptor alpha (LXRa) (AID 2282980; active = hit-call score of the fitted dose curve at least 0.9, where 1 is the maximum). Conditions: HepG2 Attagene TRANS reporter, LXRa transactivation. An outline of the steps:
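HepG2 cells were transiently transfected with multiplexed reporter units driven by chimeric LXRa–GAL4 fusion proteins, then dosed for 24 h. Reporter mRNA was quantified by RT-PCR, fluorescent labelling and capillary electrophoresis; gain of signal fitted against DMSO baseline.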

Test [10] deals with Hepatocyte nuclear factor 4-alpha (Homo sapiens) (UniProt P41235). In words: ATG_HNF4a_TRANS: Attagene TRANS-FACTORIAL HepG2 Assay for human Hepatocyte Nuclear Factor 4 alpha (HNF4a) (AID 2282982; active = hit-call score of the fitted dose curve at least 0.9, where 1 is the maximum). Conditions: HepG2 HNF4a transactivation reporter, mRNA readout. Put shortly:
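Readout is fluorescent reporter-transcript fragments resolved by capillary electrophoresis after RT-PCR from HepG2 cells dosed for 24 h. Cells carried transfected GAL4-UAS reporter constructs measuring exogenous NR-GAL4 chimera activity; DMSO served as baseline.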

The nature of test [11]: ATG_M_06_TRANS: Attagene TRANS-FACTORIAL HepG2 Assay for M06 Transcription Factor (Internal Marker) (AID 2282983; active = hit-call score of the fitted dose curve at least 0.9, where 1 is the maximum;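 note: reporter transcript level by RT-PCR then capillary electrophoresis fluorescence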). As to conditions: HepG2 Attagene TRANS M06 internal marker reporter. Put shortly: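 HepG2 cells transiently transfected with multiplexed GAL4-UAS reporter transcription units; after 24 h compound exposure, reporter mRNA measured by RT-PCR, FAM-labelled primer extension, HpaI digestion and capillary electrophoresis. Gain-of-signal fitted versus DMSO baseline; background control readout.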

Test [12] can be described thus: ATG_M_32_TRANS: Attagene TRANS-FACTORIAL HepG2 Assay for M32 Transcription Factor (Internal Marker) (AID 2282984; active = hit-call score of the fitted dose curve at least 0.9, where 1 is the maximum). Conditions: HepG2 Attagene TRANS M32 internal marker reporter. An outline of the steps:
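Measures reporter mRNA induction in human HepG2 liver cells after 24 h chemical treatment. Transcripts from transiently transfected GAL4-UAS reporter units are amplified, fluorescently labelled and sized by capillary electrophoresis; gain of signal relative to DMSO.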

Test [13] concerns the target Nuclear receptor subfamily 4 group A member 2 (Homo sapiens) (UniProt P43354). Put plainly: ATG_NURR1_TRANS: Attagene TRANS-FACTORIAL HepG2 Assay for human Nuclear Receptor Related Protein 1 (NURR1) (AID 2282985; active = hit-call score of the fitted dose curve at least 0.9, where 1 is the maximum). As to conditions: HepG2 Attagene TRANS reporter, mRNA readout. Put shortly: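 Transient transfection of HepG2, human liver cells, with multiple GAL4-UAS reporter transcription units. Cells dosed 24 h, RNA isolated, reverse-transcribed, PCR-amplified, FAM-labelled, HpaI-digested, sized by capillary electrophoresis. DMSO served as negative control.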

For test [14], the target named is Transcriptional activator Myb (Homo sapiens) (UniProt P10242). Put plainly: ATG_Myb_CIS: Attagene CIS-FACTORIAL HepG2 Assay for human Myeloblastosis (Myb) Proto-Oncogene Transcription Factor (AID 2282986). Conditions: HepG2 Attagene CIS-FACTORIAL Myb reporter transcription; actives raise or lower the signal. An outline of the steps:
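Reporter mRNA is quantified by RT-PCR and capillary electrophoresis 24 h after dosing HepG2 cells transfected with cis-regulated reporter units, which track endogenous transcription factor activity. Gain and loss of signal are fitted versus DMSO baseline.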

In test [15] the target is Nuclear respiratory factor 1 (Homo sapiens) (UniProt Q16656). In words: ATG_NRF1_CIS: Attagene CIS-FACTORIAL HepG2 Assay for human Nuclear Respiratory Factor 1 (NRF1) Orphan Gene (AID 2282987). As to conditions: HepG2 NRF1 cis-element reporter, Attagene multiplex; actives raise or lower the signal. Put shortly: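 Endogenous NRF1-driven reporter transcription in transfected HepG2 cells after 24 h treatment. Readout: RT-PCR products, 6-FAM labelled and resolved by capillary electrophoresis; changes fitted both directions relative to DMSO.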
Sequence of Nuclear respiratory factor 1 (Homo sapiens) (Q16656 whole entry, looked up): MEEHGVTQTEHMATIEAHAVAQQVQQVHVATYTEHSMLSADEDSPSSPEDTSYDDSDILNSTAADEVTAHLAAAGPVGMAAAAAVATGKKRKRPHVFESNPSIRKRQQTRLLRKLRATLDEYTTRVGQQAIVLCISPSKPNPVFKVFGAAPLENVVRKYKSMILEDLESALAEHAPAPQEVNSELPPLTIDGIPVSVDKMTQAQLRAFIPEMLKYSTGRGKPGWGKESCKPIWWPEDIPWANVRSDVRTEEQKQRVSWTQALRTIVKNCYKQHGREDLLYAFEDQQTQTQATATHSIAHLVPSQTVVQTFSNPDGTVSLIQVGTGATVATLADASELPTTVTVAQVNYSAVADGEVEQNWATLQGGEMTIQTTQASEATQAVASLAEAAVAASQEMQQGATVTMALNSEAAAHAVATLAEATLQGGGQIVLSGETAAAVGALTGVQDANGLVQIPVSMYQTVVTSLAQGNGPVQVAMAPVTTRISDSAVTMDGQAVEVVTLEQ

For test [16], the target named is Steroid hormone receptor ERR1 (Homo sapiens) (UniProt P11474). Put plainly: ATG_ERRa_TRANS: Attagene TRANS-FACTORIAL HepG2 Assay for human Estrogen-Related Receptor alpha (ERRa) (AID 2282971; active = hit-call score of the fitted dose curve at least 0.9, where 1 is the maximum). As to conditions: HepG2 Attagene TRANS reporter, ERRa transactivation. An outline of the steps:
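HepG2 cells transiently transfected with multiplexed GAL4-UAS reporter units reading chimeric ERRa-Gal4 activity; 24 h compound exposure. Reporter mRNA measured by RT-PCR, 6-FAM labelling, HpaI digest and capillary electrophoresis; gain of signal fitted versus DMSO baseline.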

The target in test [17] is Estrogen-related receptor gamma (Homo sapiens) (UniProt P62508). Put plainly: ATG_ERRg_TRANS: Attagene TRANS-FACTORIAL HepG2 Assay for human Estrogen-Related Receptor gamma (ERRg) (AID 2282977; active = hit-call score of the fitted dose curve at least 0.9, where 1 is the maximum;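 note: hits increase reporter signal over DMSO so potencies reflect activators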). Conditions: HepG2 Attagene TRANS reporter, ERRg transactivation. Put shortly:
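Transfect HepG2 with multiple GAL4-UAS reporter transcription units; dose chemicals 24 h; isolate RNA, reverse-transcribe with oligo(dT), PCR-amplify, label with 6-FAM, digest with HpaI; size fragments by capillary electrophoresis. DMSO serves as negative control.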

In test [18] the target is Glucocorticoid receptor (Homo sapiens) (UniProt P04150). In words: ATG_GR_TRANS: Attagene TRANS-FACTORIAL HepG2 Assay for human Glucocorticoid Receptor (GR) (AID 2282978; active = hit-call score of the fitted dose curve at least 0.9, where 1 is the maximum;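 note: activators score as hits since higher reporter transcript over DMSO is fitted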). As to conditions: HepG2 Attagene TRANS GR reporter, mRNA transcription. An outline of the steps: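 Readout is reporter transcript from a chimeric GR-Gal4 acting on GAL4-UAS in transfected human HepG2 liver cells after 24 h exposure, quantified by RT-PCR and capillary electrophoresis. Activation fitted upward against DMSO.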

Test [19] deals with Bile acid receptor (Homo sapiens) (UniProt Q96RI1). In words: ATG_FXR_TRANS: Attagene TRANS-FACTORIAL HepG2 Assay for Farnesoid X Receptor (FXR) (AID 2282979; active = hit-call score of the fitted dose curve at least 0.9, where 1 is the maximum;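 note: hits raise reporter mRNA above DMSO so AC50 marks FXR activation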). As to conditions: HepG2 Attagene TRANS FXR-GAL4 reporter transcription. An outline of the steps: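 HepG2 cells transiently transfected with reporter constructs in which a chimeric FXR-GAL4 protein drives a GAL4-UAS reporter; 24 h compound exposure. Reporter mRNA measured by RT-PCR, FAM labelling, HpaI digestion and capillary electrophoresis; gain-of-signal versus DMSO.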
Sequence of Bile acid receptor (Homo sapiens) (Q96RI1 whole entry, looked up, the tested form may be a part): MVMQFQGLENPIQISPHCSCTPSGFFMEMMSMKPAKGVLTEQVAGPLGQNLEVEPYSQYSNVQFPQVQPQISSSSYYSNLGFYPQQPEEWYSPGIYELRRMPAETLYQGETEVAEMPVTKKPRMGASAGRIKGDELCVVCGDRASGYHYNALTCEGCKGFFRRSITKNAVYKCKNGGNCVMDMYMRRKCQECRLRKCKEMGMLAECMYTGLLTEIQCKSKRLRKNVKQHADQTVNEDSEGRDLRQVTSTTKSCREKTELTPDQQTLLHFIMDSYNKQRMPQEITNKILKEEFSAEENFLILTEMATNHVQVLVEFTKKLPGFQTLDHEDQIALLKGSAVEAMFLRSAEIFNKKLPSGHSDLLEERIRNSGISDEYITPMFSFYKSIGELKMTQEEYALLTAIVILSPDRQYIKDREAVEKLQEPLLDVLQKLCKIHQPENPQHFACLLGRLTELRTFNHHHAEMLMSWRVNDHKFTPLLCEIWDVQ

Inconclusive results are not listed. A structure can be active in one record and inactive in another. Activity calls are given as the source filed them. Rule for the calls, unless noted: active = hit-call score of the fitted dose curve at least 0.9, where 1 is the maximum; inactive = score below 0.9.

Sequence of Transcriptional activator Myb (Homo sapiens) (P10242 whole entry, looked up): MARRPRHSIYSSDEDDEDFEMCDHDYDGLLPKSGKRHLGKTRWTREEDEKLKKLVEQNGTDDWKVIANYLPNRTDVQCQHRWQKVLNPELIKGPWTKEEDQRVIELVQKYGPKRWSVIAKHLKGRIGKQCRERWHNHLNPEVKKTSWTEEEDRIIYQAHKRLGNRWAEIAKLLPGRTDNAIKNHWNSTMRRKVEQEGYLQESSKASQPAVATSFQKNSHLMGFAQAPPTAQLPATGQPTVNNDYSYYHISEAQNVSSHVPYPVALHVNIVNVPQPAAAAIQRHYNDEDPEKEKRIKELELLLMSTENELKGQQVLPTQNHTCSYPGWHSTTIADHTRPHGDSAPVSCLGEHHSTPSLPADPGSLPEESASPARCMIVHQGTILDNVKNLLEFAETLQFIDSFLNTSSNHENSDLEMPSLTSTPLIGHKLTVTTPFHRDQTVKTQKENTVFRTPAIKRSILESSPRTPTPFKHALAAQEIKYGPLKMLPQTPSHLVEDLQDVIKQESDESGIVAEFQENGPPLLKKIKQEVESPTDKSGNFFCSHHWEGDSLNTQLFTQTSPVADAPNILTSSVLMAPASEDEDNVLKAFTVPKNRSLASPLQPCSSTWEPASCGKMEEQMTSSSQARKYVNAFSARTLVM
Sequence of Estrogen receptor (Homo sapiens) (P03372 whole entry, looked up, the tested form may be a part): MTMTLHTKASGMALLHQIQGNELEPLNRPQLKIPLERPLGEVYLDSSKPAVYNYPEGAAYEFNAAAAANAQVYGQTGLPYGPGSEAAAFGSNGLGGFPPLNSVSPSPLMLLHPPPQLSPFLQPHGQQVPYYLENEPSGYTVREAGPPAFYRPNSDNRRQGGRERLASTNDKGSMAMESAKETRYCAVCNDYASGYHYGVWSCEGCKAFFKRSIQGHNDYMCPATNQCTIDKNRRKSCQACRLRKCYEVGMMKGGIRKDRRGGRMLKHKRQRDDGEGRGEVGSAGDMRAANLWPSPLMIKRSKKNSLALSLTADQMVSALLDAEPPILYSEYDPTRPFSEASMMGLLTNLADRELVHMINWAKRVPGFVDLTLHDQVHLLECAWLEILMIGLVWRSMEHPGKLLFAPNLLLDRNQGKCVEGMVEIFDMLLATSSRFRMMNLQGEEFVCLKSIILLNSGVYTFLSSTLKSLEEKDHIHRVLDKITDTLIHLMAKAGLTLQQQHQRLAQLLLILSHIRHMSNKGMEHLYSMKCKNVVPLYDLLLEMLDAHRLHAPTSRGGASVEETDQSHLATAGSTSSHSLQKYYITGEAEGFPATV
Sequence of X-box-binding protein 1 (Homo sapiens) (P17861 whole entry, looked up): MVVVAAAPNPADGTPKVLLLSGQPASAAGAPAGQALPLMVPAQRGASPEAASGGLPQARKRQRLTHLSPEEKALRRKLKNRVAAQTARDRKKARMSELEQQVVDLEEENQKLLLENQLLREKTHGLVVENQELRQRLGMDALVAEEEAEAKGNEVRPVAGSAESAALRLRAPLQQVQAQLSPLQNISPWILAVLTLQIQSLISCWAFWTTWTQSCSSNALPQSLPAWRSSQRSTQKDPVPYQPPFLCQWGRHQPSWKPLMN
Sequence of Oxysterols receptor LXR-alpha (Homo sapiens) (Q13133 whole entry, looked up, the tested form may be a part): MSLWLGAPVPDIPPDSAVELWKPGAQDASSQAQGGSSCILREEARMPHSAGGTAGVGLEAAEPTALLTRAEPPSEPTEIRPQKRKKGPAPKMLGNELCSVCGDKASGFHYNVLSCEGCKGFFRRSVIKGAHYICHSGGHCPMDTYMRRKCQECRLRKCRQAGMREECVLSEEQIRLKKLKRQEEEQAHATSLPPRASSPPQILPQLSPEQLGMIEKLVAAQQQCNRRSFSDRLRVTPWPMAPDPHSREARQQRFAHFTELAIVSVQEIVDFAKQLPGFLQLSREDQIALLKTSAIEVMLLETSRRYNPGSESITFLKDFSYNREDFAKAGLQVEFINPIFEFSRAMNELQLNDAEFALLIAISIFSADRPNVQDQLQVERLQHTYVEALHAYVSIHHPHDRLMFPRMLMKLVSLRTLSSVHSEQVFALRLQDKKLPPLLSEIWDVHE
Sequence of Nuclear receptor subfamily 4 group A member 2 (Homo sapiens) (P43354 whole entry, looked up, the tested form may be a part): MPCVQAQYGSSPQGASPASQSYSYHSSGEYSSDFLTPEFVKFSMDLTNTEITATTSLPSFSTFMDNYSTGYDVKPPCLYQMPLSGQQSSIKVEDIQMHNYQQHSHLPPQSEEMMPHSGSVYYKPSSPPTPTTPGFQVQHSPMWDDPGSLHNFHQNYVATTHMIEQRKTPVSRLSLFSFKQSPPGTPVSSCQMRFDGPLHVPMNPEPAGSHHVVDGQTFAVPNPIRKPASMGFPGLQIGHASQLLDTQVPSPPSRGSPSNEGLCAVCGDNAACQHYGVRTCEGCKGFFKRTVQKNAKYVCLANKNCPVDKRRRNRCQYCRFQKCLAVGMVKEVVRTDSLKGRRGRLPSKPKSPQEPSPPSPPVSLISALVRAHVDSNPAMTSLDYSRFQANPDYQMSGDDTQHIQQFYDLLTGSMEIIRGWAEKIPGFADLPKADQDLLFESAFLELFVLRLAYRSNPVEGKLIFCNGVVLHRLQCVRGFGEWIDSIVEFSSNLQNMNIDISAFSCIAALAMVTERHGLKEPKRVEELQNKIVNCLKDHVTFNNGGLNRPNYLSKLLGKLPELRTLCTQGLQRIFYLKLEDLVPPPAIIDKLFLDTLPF
Sequence of Hepatocyte nuclear factor 4-alpha (Homo sapiens) (P41235 whole entry, looked up, the tested form may be a part): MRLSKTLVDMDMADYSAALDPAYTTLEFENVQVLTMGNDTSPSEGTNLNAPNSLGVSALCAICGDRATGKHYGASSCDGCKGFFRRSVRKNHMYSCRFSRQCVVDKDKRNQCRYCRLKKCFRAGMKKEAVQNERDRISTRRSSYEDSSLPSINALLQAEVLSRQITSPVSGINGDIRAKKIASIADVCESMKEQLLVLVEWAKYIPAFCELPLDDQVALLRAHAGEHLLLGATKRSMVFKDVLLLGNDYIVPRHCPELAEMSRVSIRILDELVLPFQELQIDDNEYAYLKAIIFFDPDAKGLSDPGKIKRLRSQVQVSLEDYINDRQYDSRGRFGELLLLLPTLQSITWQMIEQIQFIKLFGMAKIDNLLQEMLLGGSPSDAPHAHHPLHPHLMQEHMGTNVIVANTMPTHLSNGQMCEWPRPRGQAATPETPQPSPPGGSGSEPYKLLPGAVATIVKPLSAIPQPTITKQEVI
Sequence of Nuclear receptor subfamily 1 group I member 3 (Homo sapiens) (Q14994 whole entry, looked up, the tested form may be a part): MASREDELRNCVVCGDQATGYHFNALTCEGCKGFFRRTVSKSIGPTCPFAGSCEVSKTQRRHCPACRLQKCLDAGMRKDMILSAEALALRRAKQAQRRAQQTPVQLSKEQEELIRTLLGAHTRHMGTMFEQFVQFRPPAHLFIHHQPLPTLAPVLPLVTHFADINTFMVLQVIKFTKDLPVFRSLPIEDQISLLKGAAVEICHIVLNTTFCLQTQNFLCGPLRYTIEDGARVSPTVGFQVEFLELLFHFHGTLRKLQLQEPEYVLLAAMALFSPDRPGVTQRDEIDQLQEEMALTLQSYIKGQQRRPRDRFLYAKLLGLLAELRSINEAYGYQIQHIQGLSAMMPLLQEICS
Sequence of Steroid hormone receptor ERR1 (Homo sapiens) (P11474 whole entry, looked up, the tested form may be a part): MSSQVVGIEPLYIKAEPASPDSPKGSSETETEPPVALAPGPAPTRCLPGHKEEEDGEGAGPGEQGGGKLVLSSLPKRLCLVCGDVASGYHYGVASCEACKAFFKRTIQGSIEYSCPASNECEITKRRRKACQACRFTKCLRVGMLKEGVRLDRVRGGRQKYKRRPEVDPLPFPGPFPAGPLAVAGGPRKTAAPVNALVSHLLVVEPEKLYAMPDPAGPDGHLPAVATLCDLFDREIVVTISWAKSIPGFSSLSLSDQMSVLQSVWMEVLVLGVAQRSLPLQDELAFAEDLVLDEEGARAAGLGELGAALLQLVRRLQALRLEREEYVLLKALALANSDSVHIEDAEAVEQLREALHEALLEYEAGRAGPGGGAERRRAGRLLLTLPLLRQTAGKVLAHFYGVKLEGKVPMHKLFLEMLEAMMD

What is called AC50 is the midpoint of the concentration-response curve, whichever way the signal moves. `CCCCCc1ccc(N)cc1`: the result in test [1], in [2], in test [3], in [4], in [6] and in test [7] was inactive. Besides, the outcome in test [8], in test [9], in test [10], in [11], in [12] and in test [13] was inactive. The result in test [14] and in test [15] was inactive. The AC50 in [5] is 12.2 µM (active) [middle of 4 runs].
Consider `c1ccc(C[n+]2cccc3ccccc32)cc1`, for which the call in test [1], in test [2], in [3], in test [5], in [16] and in test [6] was inactive. For the same compound, the compound was called inactive in test [7], in test [17], in test [18], in [19], in test [9] and in [10]. The compound was classed as inactive in [11], in [12], in [14] and in test [15].
Regarding `c1ccc2ccccc2c1`, the call in [1], in test [2], in test [3], in test [5], in [16] and in test [6] was inactive. Further, the call in test [17], in [11], in test [12], in test [13], in test [14] and in test [15] was inactive. In addition, the results for the AC50 in [5] and in [15] were 59 µM (active) and 100 µM (active), respectively.
In the case of `CC(=O)N1CCN(c2ccc(OC[C@H]3CO[C@](Cn4ccnc4)(c4ccc(Cl)cc4Cl)O3)cc2)CC1`, the call in test [1], in [2], in test [5], in [7], in test [18] and in [19] was inactive. The compound was called inactive in [12], in test [14] and in test [15]. For the same compound, the AC50 is 8.88 µM (active) in test [3], 18.3 µM (active) in test [6] and 43.7 µM (active) in [13].

These data come from PubChem BioAssay (EPA / NIEHS).
